In PubChem BioAssay (NCI):
The panel holds about 83,000 compounds, 20% with a hit somewhere; the sample as a whole holds those more often.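 Single-dose data. Exposure time 48 hours. Values below 10 considered active.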 A number with no mark means an inactive call. The source made the active and inactive calls.

Key:
Test in all cases: NCI-60 one-dose screen, 48 h (100 = growth as untreated, 0 = no growth, -100 = all killed)
Details in all cases: 10 µM unless noted
DU-145 prostate = system: DU-145 prostate
K-562 leukemia = system: K-562 leukemia
MALME-3M melanoma = system: MALME-3M melanoma
MDA-MB-231 breast = system: MDA-MB-231 breast
RXF 393 renal = system: RXF 393 renal
SF-268 CNS = system: SF-268 CNS
SF-295 CNS = system: SF-295 CNS
SF-539 CNS = system: SF-539 CNS
UACC-257 melanoma = system: UACC-257 melanoma
M14 melanoma = system: M14 melanoma
HCT-15 colon = system: HCT-15 colon
HT29 colon = system: HT29 colon
SNB-75 CNS = system: SNB-75 CNS
SNB-19 CNS = system: SNB-19 CNS
U251 CNS = system: U251 CNS
PC-3 prostate = system: PC-3 prostate
SK-MEL-5 melanoma = system: SK-MEL-5 melanoma
UACC-62 melanoma = system: UACC-62 melanoma
SK-MEL-28 melanoma = system: SK-MEL-28 melanoma

Row | Compound | growth (DU-145 prostate) [%] | growth (K-562 leukemia) [%] | growth (MALME-3M melanoma) [%] | growth (MDA-MB-231 breast) | growth (RXF 393 renal) | growth (SF-268 CNS) | growth (SF-295 CNS) | growth (SF-539 CNS) | growth (UACC-257 melanoma) [%] | growth (M14 melanoma) [%] | growth (HCT-15 colon) | growth (HT29 colon) | growth (SNB-75 CNS) | growth (SNB-19 CNS) | growth (U251 CNS) | growth (PC-3 prostate) [%] | growth (SK-MEL-5 melanoma) | growth (UACC-62 melanoma) [%] | growth (SK-MEL-28 melanoma) [%]
1 | C=CC[N+](C)(C)CCn1c2ccccc2c2nc3cc(C)c(C)cc3nc21 | 105 | 75.7 | 57.1 | 105% | 89.2% | 56.1% | 99.6% | 56.8% | 86 | 96.2 | 106% | 105% | 88.5% | 19.2% | 72.9% | 97.4 | 63.7% | 97.1 | 79.6
2 | COc1cc2c(c(OC)c1OC)C(=O)CC(c1cccc(NC(=O)c3cccc(NC(=O)[C@H](C)NC(=O)OC(C)(C)C)c3)c1)O2 (some centres not stated) | 61.7 | 40.7 | 70.3 | 69% | 90% | 53.6% | 65.9% | 85.2% | 77 | 76 | 44.2% | 62.2% | 64.6% | 78.8% | 78.1% | 45.6 | 25.9% | 39.7 | 85.6
3 | Cn1cc(-c2nnc(N)nc2-c2c[nH]c3ccc(F)cc23)c2cccnc21 | 80.2 | 15.7 | 44.8 | 51.6% | 65.4% | 61% | 25.6% | 47.2% | 72.7 | 21.6 | 28.5% | 16.8% | 24.4% | 52.2% | 37.3% | 63.7 | 20.9% | 36.9 | 63.2
4 | Cn1cc(-c2nnc(N)nc2-c2c[nH]c3ccccc23)c2cccnc21 | 76.9 | 15.7 | 38.2 | 48.5% | 71.1% | 65.9% | 32% | 49.3% | 62.3 | 20.8 | 28.9% | 17.2% | 28.5% | 51.6% | 41.6% | 57.8 | 24.4% | 33.9 | 55
5 | S=c1c2ccccc2nc2n1CCc1c-2[nH]c2ccccc12 | 68.1 | 57.8 | 54.2 | 40.8% | 28.7% | 57.7% | 63.4% | 43.4% | 66.1 | 70.1 | 68.9% | 78.8% | 0.815% (active) | 16.1% | 73.8% | 60.8 | 67% | 64.1 | 74.8
6 | COc1cc2oc(-c3cccc(C(=O)Nc4cccc([N+](=O)[O-])c4)c3)cc(=O)c2c(OC)c1OC | 29.5 | 69.2 | 11.4 | 11.5% | -13.4% (active) | -3.57% (active) | -0.211% (active) | 3.56% (active) | 31.7 | 58.2 | 58.1% | 59.9% | -6.58% (active) | -4.16% (active) | 23.8% | 33.3 | 43.4% | 18.4 | 25.3
7 | O=C(Nc1cccc(-n2cnc3cc(-c4ccc(O)cc4)ccc32)c1)C1CC1 | 28.5 | 12.2 | 46.3 | 32.3% | 14.1% | 34.9% | 6.04% (active) | -6.53% (active) | 73.3 | 40.5 | 11.9% | 8.01% (active) | -5.51% (active) | 32.9% | 9.54% (active) | 47 | 7.19% (active) | 38.5 | 54.3
8 | Cc1cccc(-c2nc(Nc3cccc(S(N)(=O)=O)c3)c3ccccc3n2)c1 | 57.3 | 10.2 | 75 | -13.6% (active) | 29.2% | 46.2% | 20.2% | -9.93% (active) | 87 | 54 | 9.69% (active) | 38.4% | 80.3% | 51.4% | 36.3% | 39.8 | 56.5% | 49.9 | 57.7
